In PubChem BioAssay (NCI):
This is part of a sample that, as a whole, favours compounds with a hit. Of some 83,000 tested, about 20% had one in any assay.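 Negative percent growth values reflect cell death: -40 means 40% of the cells present at the start died, and -100 means all died.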 Calls of active or inactive are those of the source. The calls were made as follows: active = growth percent below 10; inactive = the rest.

What was measured:
Experiment in all cases: NCI-60 one-dose screen, 48 h (100 = growth as untreated, 0 = no growth, -100 = all killed)
Conditions in all cases: 10 µM unless noted
SK-MEL-2 melanoma = system: SK-MEL-2 melanoma
EKVX NSCLC = system: EKVX NSCLC
SN12C renal = system: SN12C renal
UO-31 renal = system: UO-31 renal
TK-10 renal = system: TK-10 renal
ACHN renal = system: ACHN renal
CAKI-1 renal = system: CAKI-1 renal
A498 renal = system: A498 renal
MOLT-4 leukemia = system: MOLT-4 leukemia
SR leukemia = system: SR leukemia
OVCAR-8 ovarian = system: OVCAR-8 ovarian
OVCAR-5 ovarian = system: OVCAR-5 ovarian
OVCAR-4 ovarian = system: OVCAR-4 ovarian
SK-OV-3 ovarian = system: SK-OV-3 ovarian
IGROV1 ovarian = system: IGROV1 ovarian
OVCAR-3 ovarian = system: OVCAR-3 ovarian
HS 578T breast = system: HS 578T breast
NCI/ADR-RES ovarian = system: NCI/ADR-RES ovarian
CCRF-CEM leukemia = system: CCRF-CEM leukemia
RPMI-8226 leukemia = system: RPMI-8226 leukemia

Measured: growth

COc1ccc(-c2nc3c(N)c(CO)c(C)nc3o2)cc1
active: A498 renal -10.8%
inactive: SK-MEL-2 melanoma 105% | EKVX NSCLC 95.7% | SN12C renal 106% | UO-31 renal 88.7% | TK-10 renal 85% | ACHN renal 112% | CAKI-1 renal 97% | MOLT-4 leukemia 96.3% | SR leukemia 100% | OVCAR-8 ovarian 110% | OVCAR-5 ovarian 85.1% | OVCAR-4 ovarian 104% | SK-OV-3 ovarian 106% | IGROV1 ovarian 86.9% | OVCAR-3 ovarian 103% | HS 578T breast 105% | NCI/ADR-RES ovarian 89.7%

O=c1[nH]c2ccccc2n1C1CCN(CCOc2ccccc2)CC1
inactive: SK-MEL-2 melanoma 83.3% | EKVX NSCLC 99.7% | SN12C renal 97.3% | UO-31 renal 64.6% | ACHN renal 90.9% | CAKI-1 renal 98.8% | A498 renal 63.7% | CCRF-CEM leukemia 74.3% | MOLT-4 leukemia 86.4% | RPMI-8226 leukemia 41.5% | OVCAR-8 ovarian 79% | OVCAR-5 ovarian 104% | OVCAR-4 ovarian 66.7% | SK-OV-3 ovarian 91.8% | OVCAR-3 ovarian 65.4% | HS 578T breast 54.6% | NCI/ADR-RES ovarian 94.1%

COc1cccc(-c2nc3sccn3c2-c2ccnc(NCCNS(=O)(=O)c3cccc(F)c3)c2)c1
active: UO-31 renal 6.44% | RPMI-8226 leukemia -25.3%
inactive: SK-MEL-2 melanoma 40.8% | EKVX NSCLC 38.5% | SN12C renal 27.6% | ACHN renal 20.5% | CAKI-1 renal 21.3% | A498 renal 36.6% | CCRF-CEM leukemia 16.5% | MOLT-4 leukemia 20.2% | OVCAR-8 ovarian 12.7% | OVCAR-5 ovarian 71.4% | OVCAR-4 ovarian 21.5% | SK-OV-3 ovarian 45.9% | IGROV1 ovarian 31.6% | OVCAR-3 ovarian 36.7% | HS 578T breast 27.9% | NCI/ADR-RES ovarian 12.6%

CC(=O)OC[C@H]1OC(Sc2sc(C(=O)c3ccc(Br)cc3)c(N)c2-c2nc3ccccc3s2)[C@H](OC(C)=O)[C@@H](OC(C)=O)[C@@H]1OC(C)=O (stereo not given in full)
inactive: SK-MEL-2 melanoma 107% | EKVX NSCLC 72.7% | SN12C renal 33% | UO-31 renal 64.6% | ACHN renal 54.9% | CAKI-1 renal 63.8% | A498 renal 87.8% | CCRF-CEM leukemia 44.1% | RPMI-8226 leukemia 43% | OVCAR-8 ovarian 46.1% | OVCAR-5 ovarian 65.7% | SK-OV-3 ovarian 96.6% | IGROV1 ovarian 45.6% | OVCAR-3 ovarian 76.2% | HS 578T breast 43% | NCI/ADR-RES ovarian 57.9%

CCN(CC)CCn1nc2c3c(cccc3c1=O)-c1ccccc1-2
inactive: SK-MEL-2 melanoma 32.8% | EKVX NSCLC 40.7% | SN12C renal 15.5% | TK-10 renal 26.4% | CAKI-1 renal 18.1% | A498 renal 24.3% | RPMI-8226 leukemia 24.9% | OVCAR-8 ovarian 23.3% | OVCAR-5 ovarian 33.9% | OVCAR-4 ovarian 51.6% | IGROV1 ovarian 15.6% | OVCAR-3 ovarian 52.5% | HS 578T breast 76.1% | NCI/ADR-RES ovarian 35.1%
active: UO-31 renal 6.26% | MOLT-4 leukemia 4.13% | SR leukemia 4.64% | SK-OV-3 ovarian 7.24%

O=C(NCCCNc1cc(-c2cn(-c3ccccc3)nc2-c2cccc(O)c2)ccn1)c1cccc(O)c1
inactive: SK-MEL-2 melanoma 83.5% | EKVX NSCLC 71.4% | SN12C renal 76.6% | UO-31 renal 85.8% | TK-10 renal 115% | CAKI-1 renal 98.4% | A498 renal 102% | CCRF-CEM leukemia 40.5% | RPMI-8226 leukemia 45.2% | OVCAR-8 ovarian 40.9% | OVCAR-5 ovarian 107% | OVCAR-4 ovarian 67.8% | SK-OV-3 ovarian 69.3% | IGROV1 ovarian 84.5% | OVCAR-3 ovarian 58.3% | HS 578T breast 34.2% | NCI/ADR-RES ovarian 95%
active: SR leukemia -9.11%

N=C(N)c1ccc(-c2ccc(-c3cncc4ccccc34)s2)s1
active: EKVX NSCLC -65.7% | SN12C renal -63% | UO-31 renal -76.6% | TK-10 renal -93.5% | CAKI-1 renal -91.4% | MOLT-4 leukemia -50.3% | SR leukemia -29.3% | RPMI-8226 leukemia -33.5% | OVCAR-8 ovarian -67.9% | OVCAR-5 ovarian -69.3% | OVCAR-4 ovarian -90.4% | IGROV1 ovarian -75.1% | OVCAR-3 ovarian -85.5% | HS 578T breast -49.6% | NCI/ADR-RES ovarian -53%
inactive: SK-MEL-2 melanoma 79.3% | A498 renal 70.2% | SK-OV-3 ovarian 64.4%

Cc1c(C(=O)N[C@@H](Cc2ccccc2)C(=O)C(=O)NCCc2ccccc2)[nH]c2ccccc2c1=O
inactive: SK-MEL-2 melanoma 111% | EKVX NSCLC 97.1% | SN12C renal 83.4% | UO-31 renal 103% | ACHN renal 101% | CAKI-1 renal 95.9% | A498 renal 86.5% | CCRF-CEM leukemia 104% | MOLT-4 leukemia 86.8% | RPMI-8226 leukemia 89.8% | OVCAR-8 ovarian 98.6% | OVCAR-4 ovarian 94% | SK-OV-3 ovarian 107% | IGROV1 ovarian 95.3% | OVCAR-3 ovarian 105% | HS 578T breast 105% | NCI/ADR-RES ovarian 100%

COc1ccc(/C=C/c2c(C(=O)/C=C/c3ccc(F)cc3)c(C)nc3ccccc23)cc1
active: CCRF-CEM leukemia 9.18% | MOLT-4 leukemia 5.98% | RPMI-8226 leukemia -8.58%
inactive: SK-MEL-2 melanoma 81.3% | EKVX NSCLC 63.1% | SN12C renal 45.2% | UO-31 renal 45.6% | ACHN renal 49.2% | CAKI-1 renal 54.6% | A498 renal 77.2% | OVCAR-8 ovarian 41.3% | OVCAR-5 ovarian 50.9% | OVCAR-4 ovarian 56% | SK-OV-3 ovarian 75.9% | IGROV1 ovarian 38.8% | OVCAR-3 ovarian 37.5% | HS 578T breast 70.5% | NCI/ADR-RES ovarian 33.1%

Cc1ccc(Nc2ccc(Nc3ccc(C)cc3)c3c2C(=O)c2cccc(O)c2C3=O)cc1
inactive: SK-MEL-2 melanoma 65.5% | EKVX NSCLC 91.6% | SN12C renal 98% | UO-31 renal 64.7% | ACHN renal 91% | CAKI-1 renal 104% | A498 renal 116% | CCRF-CEM leukemia 93.2% | MOLT-4 leukemia 104% | RPMI-8226 leukemia 88.7% | OVCAR-8 ovarian 97.8% | OVCAR-5 ovarian 82.1% | OVCAR-4 ovarian 105% | SK-OV-3 ovarian 87.5% | OVCAR-3 ovarian 121% | HS 578T breast 99% | NCI/ADR-RES ovarian 99.8%
active: IGROV1 ovarian -12.9%

CCN1C(=O)N(CC)C2Nn3c(s/c(=C\c4cccc([N+](=O)[O-])c4)c3=O)=NC21 (stereo not given)
inactive: SK-MEL-2 melanoma 73.3% | EKVX NSCLC 72.7% | SN12C renal 48.6% | UO-31 renal 56.8% | TK-10 renal 17.9% | CAKI-1 renal 35.3% | CCRF-CEM leukemia 46% | RPMI-8226 leukemia 64.8% | OVCAR-5 ovarian 45.4% | OVCAR-4 ovarian 59.6% | SK-OV-3 ovarian 51.7% | IGROV1 ovarian 53.1% | HS 578T breast 41.3% | NCI/ADR-RES ovarian 16.1%
active: A498 renal 5.28% | OVCAR-3 ovarian 9.24%

Cc1ccc2c(c1)Sc1c(ccc3ccccc13)N2
inactive: SK-MEL-2 melanoma 116% | EKVX NSCLC 72.8% | SN12C renal 81.8% | UO-31 renal 60.1% | ACHN renal 64.5% | CAKI-1 renal 73.4% | A498 renal 91.7% | CCRF-CEM leukemia 67.6% | MOLT-4 leukemia 32.4% | RPMI-8226 leukemia 50.4% | OVCAR-8 ovarian 72.3% | OVCAR-5 ovarian 109% | OVCAR-4 ovarian 73.5% | SK-OV-3 ovarian 73.1% | IGROV1 ovarian 42.3% | OVCAR-3 ovarian 70.8% | HS 578T breast 66.4% | NCI/ADR-RES ovarian 57.3%

Cc1cc(C)c2c(-c3nnc(N)s3)cc(=O)oc2c1
inactive: SK-MEL-2 melanoma 114% | EKVX NSCLC 97.2% | SN12C renal 99.3% | UO-31 renal 88% | TK-10 renal 108% | CAKI-1 renal 89.3% | A498 renal 79.9% | MOLT-4 leukemia 106% | SR leukemia 105% | RPMI-8226 leukemia 72.3% | OVCAR-8 ovarian 102% | OVCAR-5 ovarian 103% | OVCAR-4 ovarian 100% | SK-OV-3 ovarian 108% | IGROV1 ovarian 101% | OVCAR-3 ovarian 105% | HS 578T breast 92.4% | NCI/ADR-RES ovarian 102%

CCN(CC)c1ccc(C(=O)c2ccc(N(CC)CC)cc2)cc1
inactive: SK-MEL-2 melanoma 18.7% | EKVX NSCLC 55% | SN12C renal 40.8% | UO-31 renal 60.4% | ACHN renal 53.1% | CAKI-1 renal 43.4% | A498 renal 41.1% | CCRF-CEM leukemia 19.8% | MOLT-4 leukemia 24.3% | RPMI-8226 leukemia 20.8% | OVCAR-8 ovarian 32.2% | OVCAR-5 ovarian 40.8% | OVCAR-4 ovarian 61.4% | IGROV1 ovarian 37.3% | HS 578T breast 36.2%
active: SK-OV-3 ovarian -1.44% | OVCAR-3 ovarian -20.3% | NCI/ADR-RES ovarian -27.8%

CCOc1ccccc1-c1cc(-c2cccs2)c(C#N)c(=O)[nH]1
inactive: SK-MEL-2 melanoma 98.4% | EKVX NSCLC 97.5% | SN12C renal 83.3% | UO-31 renal 68.8% | TK-10 renal 110% | CAKI-1 renal 76.1% | A498 renal 70.2% | MOLT-4 leukemia 92.9% | SR leukemia 77.4% | RPMI-8226 leukemia 91.2% | OVCAR-8 ovarian 95% | OVCAR-5 ovarian 94.6% | OVCAR-4 ovarian 39.2% | SK-OV-3 ovarian 98.7% | IGROV1 ovarian 66.7% | OVCAR-3 ovarian 99.7% | HS 578T breast 76.6% | NCI/ADR-RES ovarian 76.7%

COC(=O)[C@]12CC[C@@H](C)[C@H](C)[C@@H]1C1=CC[C@@H]3[C@@]4(C)C(C=O)=C[C@@](C)(COC(C)=O)C4=CC[C@@]3(C)[C@]1(C)CC2
active: SK-MEL-2 melanoma -45.1% | SN12C renal 9.9% | UO-31 renal -9.5% | TK-10 renal -8.72% | CCRF-CEM leukemia -14.7% | SR leukemia -30.5% | RPMI-8226 leukemia -9.49% | SK-OV-3 ovarian 6.81% | OVCAR-3 ovarian -67.3% | HS 578T breast -12.9%
inactive: EKVX NSCLC 12.7% | CAKI-1 renal 13.7% | A498 renal 14.6% | OVCAR-8 ovarian 13.2% | OVCAR-5 ovarian 12.9% | OVCAR-4 ovarian 17% | IGROV1 ovarian 12.9% | NCI/ADR-RES ovarian 12.5%

Oc1c(CN2CCCC2)cc(COCc2ccc(Br)cc2)c2cccnc12
active: SK-MEL-2 melanoma -18% | UO-31 renal -13.9% | TK-10 renal 7.24% | CAKI-1 renal 1.4% | A498 renal -1.12% | MOLT-4 leukemia -8.18% | SR leukemia 3.12% | RPMI-8226 leukemia 1% | OVCAR-8 ovarian -27% | OVCAR-4 ovarian -5.71% | SK-OV-3 ovarian -17.4% | IGROV1 ovarian -6.09% | OVCAR-3 ovarian -4.02% | NCI/ADR-RES ovarian -40.9%
inactive: EKVX NSCLC 27.5% | SN12C renal 12% | OVCAR-5 ovarian 29.6% | HS 578T breast 45.2%
